Assay outcomes deposited in PubChem BioAssay by several laboratories.
Hsp70 activator: transcriptional activators of Hsp70 | AID 1203 | HeLa Hsp70 promoter luciferase reporter, luminescence; scaled: vehicle 0, proteasome-inhibitor control 100% | actives 0.04% (n = 200,000) | activation, % at 10 µM;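 active = activation above the mean across all tested compounds plus 3 SD, cutoff set per campaign, cut at about 5.5% in these data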;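 note: 100% = MG132 at 30 µM as the positive control and 0% = DMSO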
APP 5'UTR act: APP 5'UTR luciferase reporter activation | SH-SY5Y APP 5'UTR luciferase reporter, luminescence; zero percent = DMSO vehicle wells | activation, % at 2 µM | actives 1% (n = 190,000);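 active = activation above a set limit, based on mean plus 3 SD of controls, cut at about 140% in these data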
STAT1 activator: STAT1 signaling activation | activation (% of control), % at 5.5 µM | actives 2.6% (n = 200,000) | AID 932 | NIH 3T3 STAT1-luciferase reporter, IFN-gamma, luminescence; 100% = IFN-gamma alone, no compound;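 active = activation above the screen-wide mean activation plus 3 SD, cut at about 130% in these data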;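 note: raw ratio to IFN-gamma control signal so 100% means no change and 0% no light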
APP transl inh: APP translation inhibition; SH-SY5Y APP 5'UTR-luciferase reporter, luminescence; inhibition, % at 2 µM; actives 0.82% (n = 190,000); AID 1285;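 active = inhibition above a set limit, derived from the sample mean plus 3 SD, cut at about 45% in these data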
Wee1 degr inh: human Wee1 degradation inhibition, primary screen; P30291; HeLa Luc-Wee1K328M stability, luciferase luminescence; 100% = proteasome inhibitor MG132 effect; reporter increase, % at 5 µM; actives 1.2% (n = 220,000);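 active = activation above the mean of all tested compounds plus 3 SD, set per screening run, cut at about 8.8% in these data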;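 note: cells exposed to compound for 20 h before luminescence read; 0% = DMSO alone and 100% = MG132 at 30 µM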
Target sequence (P30291 whole entry K328M): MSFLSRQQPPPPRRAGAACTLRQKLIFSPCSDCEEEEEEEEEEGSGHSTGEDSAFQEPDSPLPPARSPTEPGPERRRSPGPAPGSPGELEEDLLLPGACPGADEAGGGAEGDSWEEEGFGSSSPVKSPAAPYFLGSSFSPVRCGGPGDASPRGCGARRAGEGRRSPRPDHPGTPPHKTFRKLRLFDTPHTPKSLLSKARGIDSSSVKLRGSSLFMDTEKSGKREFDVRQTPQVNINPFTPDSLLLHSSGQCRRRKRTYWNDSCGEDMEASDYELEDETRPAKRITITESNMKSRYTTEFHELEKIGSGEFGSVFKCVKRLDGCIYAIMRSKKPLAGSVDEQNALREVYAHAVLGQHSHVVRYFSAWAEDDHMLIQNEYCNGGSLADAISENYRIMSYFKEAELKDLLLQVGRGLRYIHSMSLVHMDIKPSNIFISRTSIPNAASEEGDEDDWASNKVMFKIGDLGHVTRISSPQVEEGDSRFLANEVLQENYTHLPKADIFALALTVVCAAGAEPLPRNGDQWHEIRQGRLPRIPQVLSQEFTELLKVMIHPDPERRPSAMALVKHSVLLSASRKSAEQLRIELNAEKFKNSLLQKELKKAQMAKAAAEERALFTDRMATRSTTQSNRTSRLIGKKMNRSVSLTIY
NF-kB expr up: NF-kB expression increase, human neuronal cells. actives 1.6% (n = 190,000). NF-kB reporter expression; hits give high values. fold change at 12.5 µM; in the data active = fold change above about 3.3
An asterisk follows results filed as active; nt = no result given. An excerpt weighted towards active compounds, which were near 4.8% of everything screened.

SMILES | Hsp70 activator | APP 5'UTR act | STAT1 activator | APP transl inh | Wee1 degr inh | NF-kB expr up
Cc1ccc(NC(=O)CCn2cnc3cc(C)c(C)cc32)cc1 | -0.1 | 18.1 | 98.7 | -18.1 | 2.3 | 1.12
O=C(Nc1ccc(Nc2ccccc2)cc1)c1ccco1 | 0.3 | 93.7 | 134.0* | -93.7 | -0.4 | 4.15*
CCCc1nnc(NC(=O)CCC(=O)NCc2ccc(OC)cc2)s1 | nt | nt | nt | nt | 5.8 | nt
CC(NC(=O)C(=O)NCCC1=CCCCC1)c1ccccc1 (configuration not stated) | 0.0 | -9.3 | 97.9 | 9.3 | 8.8* | 1.12
O=C(CCCOc1ccccc1)Nc1nc2ccccc2[nH]1 | 0.0 | 61.9 | 129.9* | -61.9 | -1.2 | 1.46
COc1ccc(N(CCCN2C(=O)c3cccc4cccc(c34)C2=O)C(=O)c2cccnc2)cc1 | -0.2 | 31.2 | 97.0 | -31.2 | 1.2 | 0.8
Cc1ccc(CSc2ccc(-c3ccco3)nn2)cc1 | -0.1 | 71.4 | 125.1 | -71.4 | 6.9 | 3.3*
O=C(Nc1ccc(Br)cc1)c1ccc(F)c(S(=O)(=O)NCc2cccs2)c1 | -0.6 | 0.0 | 84.3 | 0.0 | -1.2 | 0.73
CCOc1ccc(C(=O)NC(=S)Nc2cccc(S(=O)(=O)NC3=NCCC3)c2)cc1 | -0.1 | -89.0 | 96.8 | 89.0* | 9.5* | 1.14
CC(C)(C)c1ccc(/C=N/NC(=O)c2ccccn2)cc1 | -0.3 | 167.6* | 58.9 | -167.6 | 2.8 | 2.36
COc1ccc(NC(=O)Nc2nc3c(s2)CCCC3)cc1 | 0.0 | 149.9* | 147.7* | -149.9 | -0.1 | 4.91*
CSc1cccc(NC(=O)/C=C/c2ccccc2)c1 | 0.2 | 109.1 | 133.2* | -109.1 | -1.1 | 2.74
Cc1nc2ccccn2c1C(=O)Nc1ccc(Cl)cc1 | 0.2 | 35.1 | 140.3* | -35.1 | -0.5 | 2.25
Cn1c(NC(=O)/C=C/c2ccccc2)cc(=O)n(C)c1=O | 0.1 | 47.0 | 139.0* | -47.0 | 8.9* | 1.94
O=C(Nc1ccc(N2CCCCC2)c(C(=O)O)c1)c1ccco1 | 0.0 | 7.0 | 97.7 | -7.0 | 0.5 | 1.01
Cc1cc(NS(=O)(=O)c2ccc(NC(=O)Nc3ccc4c(c3)OCO4)cc2)no1 | 0.0 | 17.0 | 118.9 | -17.0 | 8.9* | 1.66
Cc1ccc(/C=C/c2nnc(-c3ccccc3)o2)cc1 | 0.1 | 16.2 | 105.8 | -16.2 | -1.7 | 2.33
CC(C)(C)c1ccc(/C=C2\SC(=O)N(CCNC(=O)c3cccc(S(=O)(=O)N4CCOCC4)c3)C2=O)cc1 | -0.1 | 135.1* | 113.9 | -135.2 | -0.1 | 0.72
Cc1cccc(NC(=O)CSc2ccc(-c3ccco3)nn2)c1C | -0.2 | -4.8 | 108.0 | 4.8 | 1.1 | 0.91
Fc1ccc(/C=C2\CCCC3=C2Nc2ncnn2C3c2ccc(F)cc2)cc1 (configuration not stated) | -0.2 | -56.4 | 95.8 | 56.4* | 0.2 | 0.28
CCOc1cc(S(=O)(=O)NCc2ccc3c(c2)OCO3)c(C)cc1C | -0.2 | -4.8 | 97.4 | 4.8 | -1.0 | 1
CC(C)C(=O)NNS(=O)(=O)c1ccccc1[N+](=O)[O-] | -0.5 | -7.0 | 92.5 | 7.0 | -0.1 | 1.14
N/C(=N\OC(=O)CCc1ccccc1)c1ccccc1Cl | 0.3 | 33.0 | 140.8* | -33.0 | -1.7 | 1.19
C=CCc1cc(C)cc(C)c1OCCn1cncn1 | -0.2 | -0.8 | 94.0 | 0.8 | -0.1 | 1.18
COc1ccc(CC(=O)N2CCNC2=O)cc1 | 0.3 | 2.2 | 91.8 | -2.2 | 29.2* | 1.09
SMILES | Hsp70 activator | APP 5'UTR act | STAT1 activator | APP transl inh | Wee1 degr inh | NF-kB expr up
COc1ccc(C(=O)Nc2nc3ccccc3c(=O)[nH]2)cc1 | -0.2 | 177.2* | 123.9 | -177.2 | 4.7 | 4.01*
CCn1c(SCC(=O)O)nc2ccccc21 | 0.5 | 34.6 | 94.4 | -34.6 | -3.4 | 1.48
Cc1cccn2cc(-c3c[nH]c4ccccc34)nc12 | 0.2 | 133.9 | 134.0* | -133.9 | 1.7 | 1
CCOC(=S)SCC(=O)Nc1nc(-c2ccc(Br)cc2)cs1 | -0.3 | -32.2 | 108.1 | 32.2 | 2.2 | 4.59*
Cn1c(=O)n(CCOc2ccccc2Cl)c2ccccc21 | -0.1 | 59.6 | 118.2 | -59.6 | -2.8 | 2
Brc1ccc(C2=NC(Cc3ccccc3)CO2)cc1 (configuration not stated) | 0.0 | 61.5 | 118.3 | -61.5 | 0.3 | 3.33*
NC(=O)COC(=O)c1c2c(nc3ccccc13)CCCCC2 | -0.3 | -4.9 | 91.5 | 4.9 | 3.0 | 1.04
Cc1sc2ncnc(SCC(=O)N3CCCC3=O)c2c1C | -0.2 | -10.5 | 103.5 | 10.5 | 4.6 | 1.1
Cc1cccc(C(=O)NC(=S)NNC(=O)Cc2ccccc2)c1 | -0.4 | -11.9 | 94.8 | 11.9 | -1.7 | 0.87
CCCCC(=O)Nc1ccc(NC(=S)NC(=O)CC(C)C)cc1OC | -0.4 | 5.4 | 98.2 | -5.4 | 4.1 | 1.15
Cc1ccc(CN2C(=O)/C(=C\c3ccc(C(=O)NCc4cccnc4)cc3)Oc3ccccc32)cc1 | -0.3 | -71.7 | 105.9 | 71.7* | -3.0 | 1.05
CC(=O)OCC(=O)[C@@]12OC3(CCCC3)O[C@@H]1C[C@H]1[C@@H]3CCC4=CC(=O)C=C[C@]4(C)[C@@]3(F)[C@@H](O)C[C@@]12C | -0.2 | 60.5 | 128.7* | -60.5 | 2.0 | 0.47
CC(C)(C)OC(=O)N1CCCC1C(=O)N1CCCC1C(=O)N1CCCC1C(=O)O (configuration not stated) | 0.3 | -5.6 | 101.1 | 5.6 | -1.9 | 1.12
Clc1ccc2nc(-c3ccc4c(c3)OCO4)cn2c1 | -0.4 | 157.8* | 39.7 | -157.8 | -0.7 | 4.99*
Cc1ccc2ccc(C3C(=O)c4ccccc4C3=O)nc2c1 | 0.0 | 144.8* | 141.6* | -144.8 | -0.8 | nt
NC(=O)[C@@H]1CCCN1Cc1nc(Cc2cccc(C(F)(F)F)c2)no1 | -0.1 | -1.2 | 98.0 | 1.2 | 1.5 | nt
Fc1ccc2nc3[nH]c4ccccc4c3nc2c1 | 0.6 | 157.1* | 213.8* | -157.1 | 4.6 | 4.39*
Fc1ccc(Nc2c(-c3ccco3)nc3ccccn23)cc1 | -0.3 | 17.8 | 99.7 | -17.8 | -1.1 | 1.1
CCC1(C)Cc2c(sc3nnn(CC(=O)Nc4ccc(C)cc4)c(=O)c23)CO1 (configuration not stated) | 0.0 | 4.7 | 88.1 | -4.7 | 8.7 | 0.93
CCn1ncc(C2=NOC(C(=O)NCc3ccc(Cl)cc3)C2)c1C (configuration not stated) | 1.1 | -49.1 | 108.0 | 49.1* | 6.3 | 2.13
Cc1cc(C)cc(N(CC(=O)N2CCC(C)CC2)S(C)(=O)=O)c1 | 0.0 | -8.3 | 99.9 | 8.3 | -0.3 | 1.33
COc1cc(/C(C)=N/NC(=O)CSc2nncn2C)ccc1OCc1ccccc1Cl | 0.0 | 27.3 | 128.7* | -27.3 | -1.8 | 1
Cc1nn(-c2ccc(Cl)cc2)c2[nH]c(=O)c(CNCc3ccc4c(c3)OCO4)cc12 | 0.1 | 4.3 | 102.6 | -4.3 | -0.8 | 1.21
O=S(=O)(NC1=NCCCCC1)c1ccc(F)cc1 | nt | nt | nt | nt | -2.5 | nt
Cc1occc1C(=O)N/N=C/c1ccc(Br)s1 | -0.1 | 66.2 | 138.8* | -66.2 | -0.3 | 2.59
COc1ccc2[nH]c(=O)c(CN(C(=O)C3CCCO3)c3ccc(C)c(C)c3)cc2c1 (configuration not stated) | nt | nt | nt | nt | 9.4* | nt
